FBW7 act = activators of human E3 ligase FBW7 | Q969H0 | AlphaScreen FBW7–phospho-cyclin E peptide binding, activator screen | hit rate 0.13% among 650,000 | normalized activity (activation), % at 26.1 µM; in the data active means normalized activity above about 1.9%;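 further: purified mutant Fbw7 with reduced substrate affinity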
MITF primary = human MITF inhibition, primary screen | AlphaScreen MITF homodimerization, bead proximity signal | inhibition, % at 2.6 µM | hit rate 0.91% among 650,000 | AID 1259374; in the data active means inhibition above about 50%
GPR151 ag = activates the human receptor GPR151; Q8TDV0; PathHunter beta-arrestin GPR151 cells, luminescence; activation, % at 11.2 µM; hit rate 1% among 650,000; in the data active means activation above about 4.9%
Target sequence (Q8TDV0 whole entry, looked up): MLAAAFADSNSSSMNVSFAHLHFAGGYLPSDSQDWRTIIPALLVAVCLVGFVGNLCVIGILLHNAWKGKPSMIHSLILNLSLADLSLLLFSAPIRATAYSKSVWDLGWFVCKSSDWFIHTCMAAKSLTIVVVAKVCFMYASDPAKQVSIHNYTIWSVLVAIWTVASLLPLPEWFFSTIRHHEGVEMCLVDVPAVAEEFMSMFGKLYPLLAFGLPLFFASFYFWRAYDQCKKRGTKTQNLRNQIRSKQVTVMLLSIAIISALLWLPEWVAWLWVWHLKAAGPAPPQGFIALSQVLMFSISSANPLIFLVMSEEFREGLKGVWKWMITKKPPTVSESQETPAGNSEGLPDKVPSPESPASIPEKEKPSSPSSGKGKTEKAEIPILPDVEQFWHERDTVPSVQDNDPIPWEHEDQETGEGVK
TEAD-YAP inh = TEAD-YAP interaction inhibition. HEK-TIYL cells, TEAD-Gal4/YAP UAS-luciferase luminescence. inhibition, % at 9.12 µM. hit rate 1.4% among 640,000. AID 1259422; in the data active means inhibition above about 32%
MITF inh conf = human MITF inhibition, confirmation; inhibition, % at 2.6 µM; shares compounds with MITF primary; hit rate 16% among 4,700; AID 1259372; AlphaScreen MITF homodimerization, biotin/His-MITF beads;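 active means inhibition above a cutoff derived from the DMSO control wells, cut at about 28% in these data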;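 further: inhibitors lower the bead chemiluminescence by keeping MITF from dimerizing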
AS interf DR = AlphaScreen optical interference, dose response counter-screen; hit rate 6% among 480; shares compounds with MITF primary; AlphaScreen optical interference counterscreen, cell-free; IC50, µM; call rule not given here
AS interf ctr = AlphaScreen optical interference, counter-screen. shares compounds with MITF primary. LysRS AlphaScreen counterscreen, signal interference, triplicate. inhibition, % at 2.6 µM. hit rate 7.6% among 4,700;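 active means inhibition above a cutoff derived from the DMSO control wells, cut at about 30% in these data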
Each line names hits and unclear results; the compound was inactive in the other large screens (follow-up assays come after a bar, where shown). Hits are enriched below; roughly 3.5% of the tested compounds scored in any of these assays.

O=[N+]([O-])c1cccc(-c2csc(Nc3ccc4c(c3)OCO4)n2)c1	none
FC(F)(F)c1ccccc1CN1CCC(N2CCCCC2)CC1	none
CCN(CC)CC(=O)Nc1ccc(OC)cc1	MITF primary 52.0 | MITF inh conf 28.1 | AS interf DR inactive | AS interf ctr inactive
O=C(CN1CCN(C/C=C/c2ccccc2)CC1)NCc1ccccc1	MITF primary 73 | MITF inh conf inactive | AS interf ctr inactive
c1ccc(-c2ccc(SCc3cccnc3)nn2)nc1	MITF primary 85.3 | MITF inh conf 99.4 | AS interf ctr 100.3
O=C(NCc1ccccc1)c1ccc2c(=O)n(Cc3ccc(Cl)cc3)c(=S)[nH]c2c1	none
CN(C)c1nc(-c2ccccn2)nnc1-c1ccccc1	MITF primary 102.3 | MITF inh conf 106.9 | AS interf ctr 100.3
COc1ccc(C(=O)Nc2ccccc2)cc1S(=O)(=O)N1CCCc2ccccc21	none
O=C(CC1C(=O)NCCN1Cc1ccc2ccccc2c1)NC1CCOCC1 (stereo not given)	none
CC(C(=O)N(C)Cc1ccccc1)N1CCN(C/C=C/c2ccccc2)CC1 (stereo not given)	MITF primary 59 | MITF inh conf inactive | AS interf ctr inactive
C=CCc1cc(OC)ccc1OCCCCn1cncn1	MITF primary 76 | MITF inh conf inactive | AS interf ctr inactive
CCOC(=O)C1CCCN(CCC(=O)Nc2ccccc2)C1 (stereo not given)	none
COc1ccccc1CN1CCC(N2CCCCC2)CC1	MITF primary 70 | MITF inh conf inactive | AS interf ctr inactive
COc1ccc(CCNC(=O)CCn2c(SCC(=O)Nc3cccc(C(F)(F)F)c3)nc3ccccc3c2=O)cc1OC	MITF primary 56.4 | MITF inh conf inactive | AS interf ctr inactive
COc1ccc(CN2CCN(Cc3ccc(C(F)(F)F)cc3)CC2)cc1	MITF primary 86.4 | MITF inh conf inactive | AS interf ctr inactive
NNC(=S)NCCc1ccc(Cl)cc1	none
COc1ccc(-c2csc3ncnc(NCCN4CCOCC4)c23)cc1	MITF primary 82 | MITF inh conf inactive | AS interf ctr inactive
O=C(O)COc1ccc(-n2cccc2)cc1	MITF primary 74 | MITF inh conf 50 | AS interf DR inactive | AS interf ctr inactive
CC(=O)Nc1cc(-c2ccc(Cl)cc2)nn1-c1ccccc1	MITF primary 80.9 | MITF inh conf inactive | AS interf ctr inactive
CC(=O)C1C(c2ccc(F)cc2)C2C(C)=NN=C2CC1(C)O (stereo not given)	none
Cc1ccc(OCC(=O)Nc2cc(-c3nc4cc(C(C)C)ccc4o3)ccc2Cl)cc1	none
Cc1ccc(S(=O)(=O)NCC2CCN(C)CC2)cc1C	none
O=C(NCCO)c1ccc2nc(-c3ccco3)c(-c3ccco3)nc2c1	MITF primary 73.9 | MITF inh conf 83.2 | AS interf DR inactive | AS interf ctr inactive
COc1ccc(C)cc1NS(=O)(=O)c1ccc(NC(=O)c2ccc(C3SCC(=O)N3Cc3ccccc3)cc2)cc1 (stereo not given)	none
COc1ccccc1-c1nnc(SCC(=O)N2CCc3ccccc32)o1	MITF primary 62 | MITF inh conf inactive | AS interf ctr inactive
O=[N+]([O-])c1cc(C=Nc2ccc(N3CCOCC3)cc2)c(O)c([N+](=O)[O-])c1	MITF primary 74.5 | MITF inh conf 83.3 | AS interf DR inactive | AS interf ctr inactive
Cc1nn(C(=O)c2cccs2)c(N)c1-c1ccccc1	none
CCOC(=O)N1CCc2c(sc3c2C(=O)NC(c2cc4c(cc2Cl)OCO4)N3)C1 (stereo not given)	none
NNC(=O)C1CCCN(Cc2cccc(Oc3ccccc3)c2)C1 (stereo not given)	MITF primary 54 | MITF inh conf inactive | AS interf ctr inactive
CCOC(=O)c1sc(NC(=O)COc2ccccc2C(C)(C)C)c(C(=O)OCC)c1C	none
Oc1ccc2c(c1)C1CCCC1(N1CCOCC1)O2 (stereo not given)	MITF primary 70.1 | MITF inh conf 73.1 | AS interf DR inactive | AS interf ctr inactive
O=C(C1CCC(CNS(=O)(=O)c2ccc(Cl)cc2)CC1)N1CCCCCC1 (stereo not given)	none
CCN1CCN(CCOCCOc2ccc3ccccc3c2Cl)CC1	MITF primary 51 | MITF inh conf inactive | AS interf ctr inactive
O=C(Nc1ccc(N2CCOCC2)cc1)c1cccc(Nc2ccncn2)n1	MITF primary 58.1 | MITF inh conf 81.3 | AS interf DR inactive | AS interf ctr inactive
COc1cc(/C=N/NC(=O)Cc2csc(N3CCOCC3)n2)cc(OC)c1O	none
c1ccc(CSc2ccc(-c3ccccn3)nn2)nc1	MITF primary 86.4 | MITF inh conf 96.3 | AS interf ctr 100.3
N#Cc1c(-c2ccc3c(c2)OCO3)nc(N2CCCCC2)[nH]c1=O	MITF primary 80 | MITF inh conf 78 | AS interf DR inactive | AS interf ctr inactive
O=C(CSCc1ccccc1Cl)Nc1ccc(C(=O)Nc2nccs2)cc1	none
Cc1c(Cl)cccc1N(CC(=O)Nc1ccccc1Cl)S(C)(=O)=O	none
CCOC(=O)C(=N\O)/C(C)=N/NC(=O)c1c(C)nnn1-c1nonc1N	none
C/C(=N\NC(=O)CC1=NNC(=O)C1)c1ccco1	MITF primary 51 | MITF inh conf 36 | AS interf DR inactive | AS interf ctr inactive
CC1CCN(C(=O)c2ccc(S(=O)(=O)c3cccc(Cl)c3)c([N+](=O)[O-])c2)CC1	none
Cn1cccc1Cc1nnc(SCC(=O)Nc2nccs2)n1-c1ccc(Cl)cc1	none
COc1ccccc1NC(=O)C1=C(C)NC(SCC(=O)Nc2ccc(Cl)cc2)=C(C#N)C1c1ccco1 (stereo not given)	none
CN1CC[C@@H](Oc2cc(C(=O)Nc3ccc4[nH]ncc4c3)ccn2)C1	TEAD-YAP inh 52
COc1ccccc1CCN=CC1=C(O)CC(C)(C)CC1=O	none
O=C(NCc1ccco1)C1CC12CCN(C(=O)c1cc(-c3ccccc3)no1)CC2 (stereo not given)	none
O=[N+]([O-])c1ccc(S(=O)(=O)N2CCN(Cc3ccccc3Br)CC2)cc1	MITF primary 80 | MITF inh conf inactive | AS interf ctr inactive
Cc1ccc(CN2CCN(C3CCCCC3)CC2)cc1	MITF primary 65.4 | MITF inh conf inactive | AS interf ctr inactive
O=C(Nc1ccc(Cc2ccncc2)cc1)c1ccc([N+](=O)[O-])cc1	none
C=CCNC(=O)CN(Cc1ccc(Br)cc1)S(=O)(=O)c1ccccc1	none
CCOC(=O)CSc1nc(C2CC2)nc2sc(C)c(C)c12	none
Cc1cccc(CN(C)CCc2ccccn2)c1	MITF primary 69 | MITF inh conf inactive | AS interf ctr inactive
Cc1cnc(-c2ccc(N3CCN(C)CC3)cc2)nc1NCc1ccccc1	none
COC(=O)c1ccc(CN2CCC(c3nc4ccccc4[nH]3)CC2)cc1	none
C=CCOc1ccc(C2C(C(=O)OCC)=C(C)N=c3s/c(=C/c4ccc5c(c4)OCO5)c(=O)n32)cc1OCC (stereo not given)	none
NC(=O)CSc1ccc(-c2ccccn2)nn1	MITF primary 81.6 | MITF inh conf 72.7 | AS interf ctr 94.1
CN(C)[C@@H]1C(=O)C(C(=O)NCN2CCCC2)=C(O)[C@@]2(O)C(=O)C3=C(O)c4c(O)cccc4[C@@](C)(O)C3CC12 (stereo not given in full)	MITF primary 72.0 | MITF inh conf 77.7 | AS interf DR inactive | AS interf ctr inactive
CCN(CC)C(=O)C1CCCN(Cc2ccc([N+](=O)[O-])o2)C1 (stereo not given)	MITF primary 56 | MITF inh conf inactive | AS interf ctr inactive

Assay outcomes: PubChem, The Scripps Research Institute Molecular Screening Center
